Measurements from ChEMBL document CHEMBL4513216, “Probing the Open Global Health Chemical Diversity Library for Multistage-Active Starting Points for Next-Generation Antimalarials” (ACS Infect Dis, 2020).
The whole screen tested about 69,000 compounds, of which about 8,600 (12%) showed an effect of 50% or more. Many of the other results were omitted from the sample, so strong results are more common in it than they were.

Test system: Plasmodium berghei
Assay: Screen against P. berghei liver stage (PbLuc), transformed with Luciferase, at 10uM
Format: functional, HepG2
Conditions: tested at 10 uM

| Compound | INHIBITION [%] |
| --- | --- |
| Cn1cnc2c1CCN(CCS(=O)(=O)c1ccc(Cl)cc1)C2 | 52.3 |
| CN(C)CCNC(=O)c1ccc(OC2CCN(CC3CC3)CC2)c(Cl)c1 | -73.6 |
| COc1ccc(CN2CCCCC2c2n[nH]cc2-c2cc(C)no2)cc1 (centres undefined) | 34.1 |
| c1ccc(-n2cncn2)c(CNCCn2cccn2)c1 | -14.2 |
| CCN(CC)c1ccc(CNC(=O)c2cccc(C)n2)cn1 | 16.2 |
| Fc1ccccc1CNc1ccnc(C2CCNCC2)c1 | 26.7 |
| O=C(Nc1cccnc1)[C@@H]1CCO[C@@H]2CCN(Cc3cccnc3)C[C@@H]21 | 12.7 |
| COc1ncccc1CNC(=O)NC1CCCOc2ccccc21 (centres undefined) | 10 |
| CN(C)c1nc2c(c(N3CCc4c(c(CO)nn4C)C3)n1)CCNC2 | -2.43 |
| CCc1nc2n(n1)CC(NCC(=O)Nc1cc(C)nn1C)CC2 (centres undefined) | 5.03 |
| CN(C(=O)Cc1coc(-c2cccs2)n1)C1(C#N)CCC1 | 27.9 |
| CC(C)C1CN(S(=O)(=O)N(C)C)CCCN1Cc1ccc(F)cc1 (centres undefined) | 12.8 |
| CN(Cc1ccc(N(C)C)cc1)C(=O)c1cc2c([nH]c1=O)CCCC2=O | -42.975 |
| c1cncc(COCC2CC[C@H]3[C@H](CCN3CC3CCOCC3)O2)c1 (some centres undefined) | 78.8 |
| CCN1CCOC(CNCc2cccc(OCc3ccccn3)c2)C1 (centres undefined) | -62.8 |
| NC(=O)C1CCN(C(=O)c2cc(Br)ccc2-n2cnnn2)CC1 | 28.6 |
| Cc1nc2ccccc2nc1NCc1cccc(OCC2CCCO2)c1 (centres undefined) | 83.9 |
| O=C(NC1CC(=O)N(C2CC2)C1)c1ccc(Cl)s1 (centres undefined) | 33.1 |
| CCOc1cccc(C2CC(=O)NCc3nc(N(C)C)sc32)c1 (centres undefined) | 11.7 |
| CC(=O)N1CCCN(C(C(=O)O)c2ccc(C)cc2C)CC1 (centres undefined) | 41.3 |
| Cc1nc2c(c(=O)[nH]1)CCN(C(=O)c1cccc3nccnc13)C2 | 46 |
| CCNC(=O)O[C@H]1COCCN(c2nc3ccccc3s2)C1 | -3.58 |
| CC(C)CN1CCC2(C1)CN(S(=O)(=O)c1cn(C)cn1)C2 | 35.8 |

| Compound | INHIBITION [%] |
| --- | --- |
| COc1ccc(CN2CCC3(CCCN(C)C3=O)C2)c(OC)c1C (centres undefined) | 5.75 |
| CC(C)CNC(=O)CN(CC(=O)NCC(C)C)S(C)(=O)=O | 37.4 |
| CNC(=O)NC(=O)C(C)N1CCN(c2ccc(C#N)cc2F)CC1 (centres undefined) | 11.8 |
| CC(=O)c1cccc(-c2nc3c([nH]2)CCNC3)c1F | 37.8 |
| CC/C=C(/C)C(=O)N1CCN(C2=NCC(C)S2)CC1 (centres undefined) | 30.3 |
| O=C(c1cccnc1)N1CCC2(CC1)CN(c1ccccn1)CCO2 | -13.2 |
| CCCC(O)CN1CCC(=O)N(Cc2ccccc2)Cc2ccccc21 (centres undefined) | -30 |
| COCCC(=O)N1CCC(C(=O)c2cc(C)cnc2N)CC1 | -26.2 |
| CCS(=O)(=O)N1CCc2c(cccc2NCc2nc(C)c(C)o2)C1 | 52.6 |
| CN(Cc1cccnc1)C1CC2(CCN(c3ncccn3)CC2)C1 | -20.8 |
| COCCN1C(=O)[C@@H]2CC[C@H]1CN(Cc1nnc(C3CC3)o1)C2 | 16.2 |
| CC(NC(=O)Nc1cccnc1N1CCCC1)c1ccn(C)c1 (centres undefined) | 62.6 |
| CCN(CC)S(=O)(=O)NCCc1cc(C)ccc1OC | -12.9 |
| N#Cc1cccnc1N1CCN(S(=O)(=O)NCc2ccccc2)CC1 | 11.5 |
| CCc1nnc(Nc2cc(C)nc(C3CCN(c4cnccn4)C3)n2)s1 (centres undefined) | 32.3 |
| c1ccc(-c2nccc(CNC3CCc4ncnn4C3)n2)cc1 (centres undefined) | 36.1 |
| CC(C)(C)OC(=O)NC1CCCN(Cc2cccs2)C1 (centres undefined) | 16.5 |
| O=C(c1cccc(Cl)c1)N1CCCC2(CCCNC2)C1 (centres undefined) | 0.164 |
| c1cnc(NCc2nnn3c2CN(Cc2cccs2)CCC3)nc1 | 24.9 |
| c1ccc2c(c1)C(NC1CCCC1)CC21CCNCC1 (centres undefined) | 71.1 |
| CN(CCNC(=O)N1CCN(Cc2ccon2)CC1)C1CCCC1 | -6.02 |
| O=C(CCC1CCCC1)N1CCCC(c2ncc3c(n2)CCNC3)C1 (centres undefined) | 58.1 |
| CCOC(=O)N1CC(C)=C(C)CN1C(=O)Nc1ccc(Cl)c(Cl)c1 | 13 |

| Compound | INHIBITION [%] |
| --- | --- |
| CC(=O)N[C@@H]1Cc2ccccc2[C@H]1Nc1cc(C2CC2)ncn1 | 35 |
| CCOCCOc1ccc(S(=O)(=O)N2CCc3c(nc[nH]c3=O)C2)cc1 | 5.05 |
| CC1CN(c2ncnc3c2cnn3C)CCN1c1nccs1 (centres undefined) | 5.91 |
| CCc1nccn1C1CCCN(C(=O)c2cnn3ccc(C)nc23)C1 (centres undefined) | 24.6 |
| Cn1cnc(S(=O)(=O)NCC(O)c2ccc3c(c2)CCO3)c1 (centres undefined) | 25.3 |
| CCc1cc(N(C)CCCO)n2nccc2n1 | 19.4 |
| Cc1ccc2c(c1)C1(CCNCC1)CC2N1CCOCC1 (centres undefined) | -58.9 |
| COCCN1CC[C@H]2CN(c3cc(OC)ncn3)C[C@@H]2C1=O | 54.1 |
| COc1ccc(CN2CCCC2)cc1Oc1ccc2c(c1)CC(CN)O2 (centres undefined) | -27 |
| CCC(c1ccc(F)cc1)S(=O)(=O)CCO (centres undefined) | 15.9 |
| Cc1ccc(C(=O)N2CCC3(CCN3Cc3ccc(F)cc3)C2)cn1 (centres undefined) | 62.9 |
| Cc1cc(C)n(CC2CN(Cc3noc(C4CC4)n3)CCO2)n1 (centres undefined) | -37.7 |
| Cc1cccc(S(=O)(=O)N2CCCC3(CCCN3S(C)(=O)=O)C2)c1 (centres undefined) | -61.6 |
| Cc1ccc(C)c2c(C)c(C(=O)NCCCn3cnnc3)[nH]c12 | -56.7 |
| Cc1ccc2c(c1)OCCCC2NCc1nnc2n1CCCCC2 (centres undefined) | -14.2 |
| COCCNC(=O)Nc1cc2c(cc1SC)OCCO2 | 69.1 |
| O=C(NC[C@H]1OC[C@@H]2CN(Cc3ccco3)CC[C@@H]21)c1cccnc1 | 8.03 |
| CCCN(CCn1c(=O)oc2ccccc21)CC1CC1 | 56.3 |
| CC(C)(C)n1ncc2c1NC(=O)CC2c1ccccc1 (centres undefined) | 5.65 |
| OC1CCN(c2nc(-c3ccccc3)no2)CC1 | -3.74 |
| CC(C)n1nccc1NC(=O)NCCc1nc2ccc(F)cc2n1C | 73.6 |
| CCn1nc(C)cc1C(=O)NCc1nc(C)no1 | 17.5 |
| COCC1CN(Cc2ccccn2)Cc2nn(C)cc21 (centres undefined) | 60.2 |
